Bioassay records (PubChem)
12-LOX inh: inhibitors of human 12S-lipoxygenase ALOX12 | actives 1.1% (n = 580,000) | Potency, µM (top dose mostly 108 µM), without a hit: at the highest dose activity change, negative = inhibition, most hits filed as inhibitors | purified 12hLO, xylenol orange hydroperoxide absorbance | P18054; also: potency is read from the fitted curve at half-maximal effect
Target sequence (P18054 whole entry, looked up): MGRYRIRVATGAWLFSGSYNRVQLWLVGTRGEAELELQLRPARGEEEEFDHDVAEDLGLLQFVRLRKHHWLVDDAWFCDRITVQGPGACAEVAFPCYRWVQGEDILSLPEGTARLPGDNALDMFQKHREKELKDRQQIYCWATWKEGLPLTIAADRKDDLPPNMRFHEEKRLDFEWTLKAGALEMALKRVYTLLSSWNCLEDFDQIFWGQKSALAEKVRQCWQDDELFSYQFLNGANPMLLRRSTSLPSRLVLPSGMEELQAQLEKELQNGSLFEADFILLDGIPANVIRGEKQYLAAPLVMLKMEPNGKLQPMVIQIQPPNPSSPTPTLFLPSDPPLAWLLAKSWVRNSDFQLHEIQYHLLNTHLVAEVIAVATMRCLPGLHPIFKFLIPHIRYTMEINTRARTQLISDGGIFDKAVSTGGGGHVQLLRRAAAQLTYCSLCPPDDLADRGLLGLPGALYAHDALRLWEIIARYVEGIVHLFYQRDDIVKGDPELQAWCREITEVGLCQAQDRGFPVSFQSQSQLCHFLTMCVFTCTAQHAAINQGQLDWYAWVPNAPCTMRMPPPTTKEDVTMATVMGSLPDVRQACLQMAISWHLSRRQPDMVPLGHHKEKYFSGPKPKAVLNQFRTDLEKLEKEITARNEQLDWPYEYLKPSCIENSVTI
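Purified human 12hLO (150 nM final) in 25 mM Hepes, 0.01% Triton X-100, pH 7.0 was preincubated 15 min at room temperature with compound. Then 40 uM arachidonic acid was added, 30 min. Hydroperoxide was read by Fe-XO absorbance ratio 573/405 nm.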
HT1080-NT tox: kills 2HG-producing HT-1080-NT fibrosarcoma cells | AID 686970 | Potency, µM (titrated, usually from 46.1 µM), for inactives: at the highest dose activity, negative = less viability, hits mostly cytotoxic | HT-1080-NT fibrosarcoma viability, CellTiter-Glo ATP luminescence, 48 h | actives 1.6% (n = 360,000);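 also: NT is the 2HG producing partner of a matched IDH1 knockdown line; potency is read from the fitted curve at half-maximal effect; 0% = DMSO-treated cells and -100% = media-only wells without cells; nearly all actives have a fitted effect of over 55% in size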
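750 cells/well, RPMI + 5% FBS; 2 h settle, compound pin-transfer, 48 h at 37 degrees C. CellTiter-Glo 10 min RT, luminescence. Normalized to DMSO and media-only wells.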
IL1B secr inh: inflammasome signaling inhibition, IL-1 beta readout; activity change, % at 57.5 µM; AID 743279; THP-1 LPS/ATP IL-1B secretion, AlphaLISA, 16 h; stronger effect = lower value; actives 4.7% (n = 360,000); in the data active = activity change below about -50%; inconclusive = mostly about -30% to -49%
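THP-1 cells pretreated 1 hr with compounds (up to 57.5 uM final), then stimulated with LPS (250 ng/mL final) plus ATP (1.25 mM final); secreted IL-1B measured by AlphaLISA after 16 hr, decreased signal indicating inhibition.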
HT1080 IDH1KD tx: kills HT-1080 cells with IDH1 knockdown; actives 2% (n = 360,000); AID 686971; Potency, µM (titrated, usually from 46.1 µM), for the others: top-dose activity, negative = toxicity, most hits filed as cytotoxic; HT-1080 IDH1 knockdown viability, ATP luminescence, 48 h;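 also: potency is read from the fitted curve at half-maximal effect; 0% = DMSO wells and -100% = cell-free medium wells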
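HT-1080-IDH1KD cells (IDH1 knocked down), 750/well in RPMI with 5% FBS, treated with compound 48 h at 37 degrees C. Viability by CellTiter-Glo luminescence, normalised to DMSO and no-cell wells; concentration-response curves classed.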
TDP1 cell CPT: DT40-hTDP1 cell growth loss with CPT. AID 686979. Potency, µM (highest dose often 46.2 µM), for the others: at the highest dose activity change, negative = growth inhibition, usual class: inhibitors. actives 12% (n = 420,000). chicken DT40 Tdp1-/-;hTDP1 cells + 20 nM CPT, ATP luminescence, 48 h; also: potency is read from the fitted curve at half-maximal effect; nearly all actives have a fitted effect of over 55% in size
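Chicken DT40 Tdp1-/- cells stably complemented with human TDP1 were seeded at 400 cells/well in medium containing 20 nM camptothecin, exposed to pin-transferred compounds, and grown at 37 °C for at least 48 hr. Viability was read as ATP luminescence.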
DT40 TDP1 no CPT: qHTS for Inhibitors of human tyrosyl-DNA phosphodiesterase 1 (TDP1): qHTS in cells in absence of CPT; actives 15% (n = 420,000); Potency, µM (titrated, usually from 46.2 µM), inactives show at the top dose activity change, negative = growth inhibition, hits mostly inhibitors; AID 686978, 2013; DT40 Tdp1-/- hTDP1 cells, no CPT, ATP luminescence, 48 h; also: potency is read from the fitted curve at half-maximal effect; nearly all actives have a fitted effect of over 55% in size
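Seeded 400 DT40-hTDP1 cells/well (vehicle DMSO, no 20 nM CPT); pinned compounds; ≥48 hr at 37 °C; CellTiter-Glo luminescence as viability measure.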
Numbers without * were called inactive; ? = inconclusive; nt = no result given; [ ] = another dose, or the depositor's remark. Shown is part of a subset that was picked to be rich in hits. Unless noted, calls follow the shape of the dose curve; as a rule, active = well fitted curve in the direction sought with a large enough effect; inconclusive = small, poorly fitted or top-dose-only effect, or another doubt; inactive = no such curve, though single readings can be large; an effect the other way counts as inactive or inconclusive. Unless noted, % is scaled to controls: 0 for no effect and ±100 for the full control effect.

SMILES	12-LOX inh	HT1080-NT tox	IL1B secr inh	HT1080 IDH1KD tx	TDP1 cell CPT	DT40 TDP1 no CPT
COc1ccc2c(c1)CCc1c(C(=O)Nc3c(C)nn(Cc4ccccc4)c3C)noc1-2	0%	5%	?	-3%	9.2µM*	9.2µM*
O=[N+]([O-])c1cc(-c2csc(NCCc3nc4cc(Cl)c(N5CCCCC5)cc4n3CCCO)n2)ccc1Cl	-7%	-21%	6	-21%	?	16µM*
CC(NCC(=O)Nc1ccccc1C(=O)NC1CC1)c1cccc(Cl)c1 (stereo unspecified)	-2%	2%	-13	2%	?	?
CC(=O)Nc1ccc(N=Nc2c(C)[nH]n(C(N)=S)c2=O)cc1	-25%	4%	-7	2%	-16%	-13%
COc1ccc(CC(=O)N2CCN(c3cccc(Cl)c3)CC2)cc1OC	?	-9%	29	-3%	?	10µM*
C#CC[N+](C)(C)CCCCCCCCCC	-4%	?	-80*	12µM*	2.1µM*	2.3µM*
CN(c1ccc(F)cc1)S(=O)(=O)c1ccc(Cl)c(C(=O)NCC2CCCO2)c1 (stereo unspecified)	2%	-10%	14	-9%	?	?
CCCC(=O)Nc1oc2c(C)cccc2c(=O)c1-c1cc(OC)c(OC)c(OC)c1	14%	nt	nt	nt	nt	nt
Cc1cc(Cl)ccc1NC(=O)c1cccc(NC(=O)N2CCSc3ncccc32)c1	-37%	nt	nt	nt	?	16µM*
COc1cccc(CCC(=O)N2CCN(C(=O)c3nnn4c3COC(c3ccc(C)cc3)C4)CC2)c1 (stereo unspecified)	40%	nt	nt	nt	nt	nt
COc1ccccc1C(=O)N1CCN(C(=O)[C@H]2O[C@@H](n3ccc(N)nc3=O)[C@H](O)[C@@H]2O)CC1	-18%	23%	-20	9%	0%	6%
CCOC(=O)c1c(C)oc2nc(C)nc(N3CCN(c4ccc(C(C)=O)cc4)CC3)c12	-6%	nt	nt	nt	5.8µM*	2.9µM*
COCCNC(=O)C1(C)CCCN(Cc2cc(-c3ccccc3)n(C)n2)C1 (stereo unspecified)	-3%	5%	17	1%	?	?
CCN1C(=O)/C(=C2/Sc3ccc(OC)cc3N2C)SC1=Nc1cccc(O)c1	13%	-24%	-3	-23%[9.24 µM]	5.8µM*	16µM*
Cc1nn(C2CCS(=O)(=O)C2)c(Cl)c1/C=C/C(=O)OCC(=O)c1cc(C)n(-c2ccc(F)cc2)c1C (stereo unspecified)	-9%	-18%	-18	?	21µM*	16µM*
Cc1cc(=O)[nH]c(SCC(=O)c2ccc(C(C)C)cc2)n1	?	-1%	22	-9%	-26%	18µM*
COc1nc(C(=O)N2CCOC(C)(C)C2)cc2ccccc12	39%	nt	nt	nt	nt	nt
O=C1N=C(N2CCOCC2)S/C1=C\c1ccncc1	116%	13%	-5	-2%	-11%	-16%
Cc1cc(C(=O)N/N=C/c2cc(Cl)cc([N+](=O)[O-])c2O)c2ccccc2n1	?	?	38	?	?	?
O=C(/C=C/c1ccco1)Nc1ccc(Cl)c(-c2nc3cc(Cl)ccc3o2)c1	?	nt	nt	nt	?	26µM*
C/C(=N\NC(=O)C(=O)Nc1cccc(Cl)c1)c1ccncc1	-5%	11%	-2	29%	12µM*	7.3µM*
Cc1c(/C=N\NC(=O)C2COc3ccccc3O2)c2ccccc2n1C (stereo unspecified)	17%	0.65µM*	3	0.65µM*	0.73µM*	0.92µM*
Cc1ccccc1C1(CC(=O)N2CC3CC4CC(C3)CC2C4)CC(=O)N(Cc2cccnc2)C1=O (stereo unspecified)	17%	nt	nt	nt	-8%[9.04 µM]	?
Cc1ccc(NC(=O)CN2C(=O)NC(C)(c3ccc(Cl)cc3)C2=O)cc1S(=O)(=O)N1CCOCC1 (stereo unspecified)	-20%	?	-5	13µM*	21µM*	18µM*
CCOC(=O)C1(CCOc2ccccc2)CCN(Cc2cnc(C)s2)CC1	2%	-7%	-8	-7%	?	21µM*
SMILES	12-LOX inh	HT1080-NT tox	IL1B secr inh	HT1080 IDH1KD tx	TDP1 cell CPT	DT40 TDP1 no CPT
Cc1ccccc1C1C(C#N)=C(N)Oc2c1oc(CO)cc2=O (stereo unspecified)	-10%	nt	nt	nt	nt	nt
C=CCNC(=O)[C@@H]1CCCC[C@@H]1C(=O)N1CCn2nc(C(=O)O)cc2C1	-8%	nt	nt	nt	nt	nt
Cn1c(/C(C#N)=C(\O)c2ccc(Br)s2)nc2ccccc21	-20%	-1%	41	0%	22%	?
COc1ccc(OC)c(-c2nc(C(=O)NCCCN3CCOCC3)cc3c2[nH]c2ccccc23)c1	8%	-13%	-2	-22%	16µM*	23µM*
CC(=O)N1CCc2c(sc3c2c(=O)n(Cc2ccccc2)c(=O)n3Cc2cc(C)ccc2C)C1	-29%	nt	nt	nt	16µM*	21µM*
CC12CC(NC(=O)N1c1cccc(C(=O)NCc3ccc4c(c3)OCO4)c1)c1cc(Cl)ccc1O2 (stereo unspecified)	?	?	?	?	18µM*	18µM*
O=C(CN1CCN(CC(=O)Nc2ccccc2Cc2ccccc2)CC1)Nc1ccccc1Cl	-5%	11%	16	17%	10µM*	12µM*
CC(=O)Nc1nc(C)nc(-c2ccccc2OC(C)=O)n1	10%	3%	3	-2%	-6%	1%
CCOC(=O)c1cc(-c2ccc(S(=O)(=O)N3CCN(c4cccc(C)c4C)CC3)s2)on1	6%	nt	nt	nt	nt	nt
COc1cccc(S(=O)(=O)N2CCC(n3cnnc3C(C)C)CC2)c1	21%	nt	nt	nt	nt	nt
N#CNC(=Nc1cccc(Cl)c1)Oc1ccccc1	143%	-3%	0	1%	?	-25%
O=C(COc1ccc(Br)cc1)NCCCNC(=O)c1ccncc1	15%	22%	-11	21%	-11%	14%
CCn1cc(C(C)NC(=O)COc2ccc(Cl)cc2C)c(C)n1 (stereo unspecified)	6%	-1%[9.24 µM]	7	?	?	21µM*
CCOC(=O)CC(NC(=O)c1cc2ccccc2oc1=O)c1ccc(OC)cc1 (stereo unspecified)	9%	nt	nt	nt	nt	nt
CC(=O)C[C@H]1c2cc(F)ccc2S(=O)(=O)N1c1ccc(N(C)C)cc1	-25%	-1%	3	-3%	15µM*	13µM*
CN(C)S(=O)(=O)c1cccc(C(=O)Nc2cccc3ncccc23)c1	-17%	nt	nt	nt	nt	nt
COc1ccc(NC(=S)N(CCc2c(C)[nH]c3ccc(C)cc23)Cc2ccco2)cc1	-15%	-6%	-28	0%	?	?
N#Cc1ccc(/C=C/c2nc3ccccc3s2)cc1	5%	nt	nt	nt	nt	nt
COc1ccc(Cl)cc1NC(=O)CN1c2ccccc2CC1C (stereo unspecified)	-2%	?	21	?	?	?
CCOC(=O)C1(Cc2cccc(F)c2)CCN(Cc2cnn(CC)c2)CC1	-1%	-6%	-5	?	-24%	?
